High-throughput results: PubChem, several laboratories
Sampled rows, rich in hits. Any-hit rate of the full collection: about 2.6%.
AI-2 QS modul = Vibrio harveyi AI-2 quorum sensing modulators, primary screen, JMH597 strain, luminescence/OD600 ratio | Vibrio harveyi JMH597 AI-2 luminescence/OD600 ratio, 9 h; stronger effect = lower value; strain lacks LuxN and CqsS sensors; 0 = neutral-control median | activity change, % at 7.5 µM | hit rate 0.4% among 300,000; in the data active = activity change below about -75%, passing the limit was not always enough; inconclusive = no clear call, values can overlap the other calls;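 also: luminescence divided by OD600 gain over 9 h not by final OD600 alone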
ABCB6 inh MLPCN = ABCB6 transporter inhibitors, primary screen, K562-ABCB6 cells, flow cytometry, MLPCN library; ATP-binding cassette sub-family B member 6 (Homo sapiens), Q9NP58; K562-ABCB6 porphyrin accumulation, 1 h; stronger effect = lower value; fluorescence ratio to DMSO, % at 10 µM; hit rate 0.19% among 360,000;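 active = fluorescence ratio to DMSO below 75%, the collection mean minus 3 SD; inconclusive = too few cells collected in the well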;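 also: signal is porphyrin accumulated inside mitochondria; lower ratio means ABCB6 inhibition with less porphyrin fluorescence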
PHOSPHO1 block = PubChem AID 1565. hit rate 1.1% among 290,000. inhibition, % at 13.3 µM. recombinant PHOSPHO1, absorbance phosphatase assay. Phosphoethanolamine/phosphocholine phosphatase (Homo sapiens), Q8TCT1; in the data active = inhibition above about 60%
PABP FP inh = PABP poly(A) RNA binding inhibitors, primary screen, biochemical, fluorescence polarization, uHTS. calls only at 35 µM. hit rate 1% among 290,000. AID 2014, 2009;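 also: calls also rest on retests at 20 µM and on dose response follow-up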
Target sequence (P11940 whole entry, looked up): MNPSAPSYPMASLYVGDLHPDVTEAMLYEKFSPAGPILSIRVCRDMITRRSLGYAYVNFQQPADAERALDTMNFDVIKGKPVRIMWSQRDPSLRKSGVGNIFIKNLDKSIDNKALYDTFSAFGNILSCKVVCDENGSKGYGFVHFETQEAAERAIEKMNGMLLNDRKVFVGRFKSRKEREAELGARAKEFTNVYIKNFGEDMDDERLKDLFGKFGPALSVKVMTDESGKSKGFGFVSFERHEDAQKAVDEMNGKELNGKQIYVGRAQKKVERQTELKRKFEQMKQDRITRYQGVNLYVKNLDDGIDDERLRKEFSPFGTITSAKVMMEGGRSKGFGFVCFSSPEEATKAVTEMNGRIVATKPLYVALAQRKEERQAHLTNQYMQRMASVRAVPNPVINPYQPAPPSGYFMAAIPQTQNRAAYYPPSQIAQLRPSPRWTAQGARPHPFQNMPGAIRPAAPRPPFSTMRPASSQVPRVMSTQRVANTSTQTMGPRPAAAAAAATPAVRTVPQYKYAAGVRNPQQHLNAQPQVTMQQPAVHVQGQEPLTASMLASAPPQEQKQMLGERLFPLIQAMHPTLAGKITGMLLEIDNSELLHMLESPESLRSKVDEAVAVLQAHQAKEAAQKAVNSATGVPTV
eIF4H FP inh = human eIF4H binding inhibitors, primary screen, translation initiation inhibitor project, biochemical, uHTS, fluorescence polarization; AID 2012, 2009; hit rate 0.94% among 290,000; eIF4H fluorescence polarization binding assay; inhibition, % at 35 µM; Eukaryotic translation initiation factor 4H (Homo sapiens), Q15056;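 also: calls also rest on retests at 20 µM and on dose response follow-up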
MLLE-PAM2 inh = inhibitors of PABP1 MLLE–PAM2 peptide binding, primary screen, biochemical, fluorescence polarization, FITC-PAM2, GST-MLLE; Polyadenylate-binding protein 1 (Homo sapiens), P11940; inhibition, % at 20 µM; hit rate 0.36% among 360,000; in the data active = inhibition above about 35%, passing the limit was not always enough
Large screens that a line does not name were inactive. Unless noted, no rule for the calls is given here.

C[n+]1cc[nH]c1SCC(=O)c1ccccc1	PHOSPHO1 block 60
CCC(CC)C(=O)Nc1cc([N+](=O)[O-])ccc1Cl	PABP FP inh active
CS(=O)(=O)Nc1ccc(F)cc1	none (no result: AI-2 QS modul, PHOSPHO1 block, PABP FP inh, eIF4H FP inh, MLLE-PAM2 inh)
COC(=O)c1cn(NC(=O)c2cccc(N(C)C)c2)c(=O)c2ccccc12	ABCB6 inh MLPCN 72.0
O=C(CNC(=O)c1cccc(OC(F)F)c1)OCc1cc(=O)n2cc(Br)ccc2n1	PABP FP inh active
OC(c1ccc(F)cc1)c1nc(-c2ccc(Cl)cc2)cs1 (centres undefined)	none (no result: AI-2 QS modul, PHOSPHO1 block, PABP FP inh, eIF4H FP inh)
O=C(O)C1CSC(c2ccncc2)N1 (centres undefined)	MLLE-PAM2 inh 38
CC(C)(C)C1CCc2c(sc(N)c2C(N)=O)C1 (centres undefined)	PHOSPHO1 block 83.3
COc1ccccc1NC(=S)NC(=O)CCc1ccccc1	none
Cc1nc(S/C(=C\c2ccc(OCc3ccccc3Cl)cc2)C(=O)O)n[nH]1	none (no result: AI-2 QS modul)
COc1ccc(CC(=O)Nc2cc(C)ccc2O)cc1OC	AI-2 QS modul -78.0
COc1ccc(C(=O)NNC(=S)NC(=O)c2ccc(OC)cc2)cc1	none
COc1cccc(S(=O)(=O)Nc2ccc3c(c2)[C@H]2C[C@H](CC(=O)N[C@@H](C)c4ccccc4)O[C@H](CO)[C@H]2O3)c1	none (no result: AI-2 QS modul, PHOSPHO1 block, PABP FP inh, eIF4H FP inh)
Nc1[nH]c(C(=O)c2ccccc2)c(-c2cccnc2)c1C(=O)NCCc1ccc(Cl)cc1Cl	none (no result: AI-2 QS modul, PHOSPHO1 block, PABP FP inh, eIF4H FP inh, MLLE-PAM2 inh)
CCOC(=O)N=Nc1c(O)n(C)c2ccccc12	none
C=C1c2cccc(O)c2C(O)=C2C(=O)[C@]3(O)C(O)=C(C(N)=O)C(=O)[C@@H](N(C)C)[C@@H]3[C@@H](O)[C@H]12	AI-2 QS modul -83.3, PABP FP inh active, eIF4H FP inh 107.0
CC(=O)NC(c1ccccc1)c1nc(-c2cnc3ccccc3c2)cs1 (centres undefined)	none (no result: AI-2 QS modul, PHOSPHO1 block, PABP FP inh, eIF4H FP inh)
Cc1cccc(C)c1NC(=S)NC(=O)c1ccc(Br)o1	none
O=[N+]([O-])c1ccc(/C=C/C2=NN(c3ccccc3)C(c3ccco3)C2)o1 (centres undefined)	AI-2 QS modul inconclusive
O=C1/C(=C/c2cccnc2)SC(=S)N1c1ccc(F)cc1	MLLE-PAM2 inh 43.3
COc1cc(C(=O)Nc2cccc(-c3cn4cccnc4n3)c2)cc(OC)c1OC	none
C[C@@H]1COc2cccc(N3CCC[C@@H]3CO)c2S(=O)(=O)N1	none (no result: AI-2 QS modul, PHOSPHO1 block, PABP FP inh, eIF4H FP inh, MLLE-PAM2 inh)
O=C(O)C(O)Cc1c[nH]c2ccccc12 (centres undefined)	none (no result: AI-2 QS modul)
CC(C)CN1CCN(C(=O)CCc2nnc(Cc3c[nH]c4ccccc34)o2)[C@@H](C)C1=O	PHOSPHO1 block 65.8
O=c1c2ccccc2[nH]c2ccc(O)cc12	PABP FP inh active, eIF4H FP inh 92
CCCCOCCCNC(=O)C[C@@H]1C[C@@]2(C(=O)OCC)CCC=C2N(Cc2ccc(Cl)cc2Cl)C1=O	none (no result: AI-2 QS modul, PHOSPHO1 block, PABP FP inh, eIF4H FP inh, MLLE-PAM2 inh)
N#Cc1c(SCC(=O)Nc2ccc(C(F)(F)F)cc2)sc2c(O)cc(=O)[nH]c12	none
CS(=O)(=O)N(Cc1ccc(Cl)cc1)c1ccc(C(=O)N2CCN(c3ccccc3)CC2)cc1	PHOSPHO1 block 100
NC(=O)c1ccc(N2CCC(C(N)=O)CC2)c([N+](=O)[O-])c1	PABP FP inh active, eIF4H FP inh 93
Cc1nc2sc(C(=O)O)c(N)c2c2c1COC(C)(C)C2	PHOSPHO1 block 65.5
CCOC(=O)c1[nH]c2cc(OC)c(OC)cc2c1NC(=O)c1ccc2c(c1)OCO2	PHOSPHO1 block 68
CCCNC(=O)c1cc(C2CCCN(C(=O)C3CCCCC3)C2)on1 (centres undefined)	none (no result: AI-2 QS modul, PHOSPHO1 block, PABP FP inh, eIF4H FP inh)
CC(C)NC(=O)C1(C)CCN1C(=O)c1ccccc1 (centres undefined)	none (no result: AI-2 QS modul, PHOSPHO1 block, PABP FP inh, eIF4H FP inh)
C=CCNC(=S)NNC(=O)c1ccc(OCC(C)C)cc1	PHOSPHO1 block 60
COc1ccc(OC)c(/C=C/C(=O)N2C(=O)c3cccc(N)c3C2=O)c1	MLLE-PAM2 inh 40
O=C(CSc1ncccn1)NC(=O)NCc1ccco1	none
